Test results: PubChem BioAssay (NCATS)
Results filed as inconclusive are left out. Values without a mark were called inactive. Activity calls are given as the source filed them. The call rests on the fitted dose curve; in most records, active means well fitted activation curve with a large enough effect; inconclusive means small, poorly fitted or top-dose-only effect; inactive means flat fitted curve, though single readings scatter.

Experiment: HEK293 12hr Apoptosis Induction qHTS against the NCATS CANVASS Library (AID 1347361); on caspase activation: 0% is about no effect
Details: HEK293 caspase-3/7 Caspase-Glo luminescence; series mostly up to 46.1 µM; caspase activation: at the top concentration
Excerpt: Natural products and their derivatives continue to be wellsprings of nascent therapeutic potential. However, many laboratories have limited resources for biological evaluation, leaving their previously isolated or synthesized compounds largely or completely untested. To address this issue, the Canvass library of natural products was assembled (https://tripod.nih.gov/canvass), in collaboration with academic and industry researchers, for quantitative high-throughput screening (qHTS) across a diverse set of cell-based and biochemical assays. The pure (>85% purity by liquid chromatography/mass spectrometry [LC/MS]) Canvass library of 346 natural products were submitted by 45 academic laboratories and companies around the world. We collected pure natural products to circumvent deconvolution and structure elucidation due to time and resource limitations. The library was formatted into 1536-well plates and evaluated in 50 qHTS (in an 11-pnt concentration series) bioassays with broad scope of disease-relevant mechanisms. The resulting data set from 50 different assays was then systematically analyzed to identify overall trends and specific natural products with interesting biological activities. Reported herein are the results of each individual qHTS and their corresponding assay protocol. The Caspase-Glo (R) (Promega) is a homogeneous, luminescent assay that measures caspase activity. The detection substrate contains tetrapeptide sequence DEVD in an "add-mix-measure" format. The reagent generates a luminescent signal produced by a thermostable luciferase. The luminescence is proportional to the amount of caspase activity in the assay reaction. National Center for Advancing Translational Sciences (NCATS), Rockville, MD National Institute of Health (NIH), Bethesda, Maryland
Cancer Cell Apoptosis Assay 1. In a 1536 well, white solid bottom tissue culture plates (Corning 7494), HEK293 cancer cells in DMEM + 10% FBS + 1% P/S media were dispensed in each well at a final concentration of 500 cells / well (5uL volume) using the Multidrop Combi (Thermo Fisher Scientific) dispenser. 2. Compounds were pin transferred (~23nL volume) via Wako Pin-tool (Wako Automation, Richmond VA) equipped with a 1536 pin head. The assay plates were treated with compounds in a concentration series with a final concentration range of […] to 103uM. 3. Doxorubicin was used as a control in a 16pnt titration (1mM; 1:2 dilution; 16-points; n = 2; column 3, rows 1 - 32) and was pin transferred via Wako Pin-tool equipped with a 1536 pin head. The final concentration range of doxorubicin is 0.1nM - 4uM. 4. The assay plates were incubated for 12 hours at 37 degrees C/5% CO2/95% Rh. 5. 3uL Caspase-Glo 3/7 (R) (Promega) detection reagent was then added to the assay plates (columns 2 - 48, rows 1 - 32) and incubated at room temperature, covered from light, for 15 min. 6. Luminescence signal was acquired via the ViewLux plate reader (PerkinElmer) using a clear filter, 20 second exposure, and 2x binning settings.
Potency means the concentration at half of the fitted maximal effect.

Row | Compound | caspase activation | Potency
1 | C=C[C@]1(C)CC[C@@H]([C@H](C)C(=O)OCC)O1 | 2.31% [at 27.5 µM] | –
2 | CC1(C)CC[C@]2(C(=O)O)CC[C@]3(C)C(=CC[C@@H]4[C@@]5(C)C[C@@H](O)[C@H](O)C(C)(C)[C@@H]5CC[C@]43C)[C@@H]2C1 | 4.18% | –
3 | COc1ccc([C@@H]2c3cc(OC)c(OC)cc3C(=O)[C@H](C)C2C)cc1OC (stereo not given in full) | 2.92% [at 9.19 µM] | –
4 | CC1(C)[C@H](Br)CC[C@]23C[C@]4(C)C(=O)CC12C[C@H]34 | -1.31% | –
5 | CC12C[C@]3(O)O[C@@H](O1)[C@]1(COC(=O)c4ccccc4)[C@@H]3CC21OC1OC(CO)C(O)C(O)C1O (stereo not given in full) | 0.494% | –
6 | CC1=CC2=C[C@H](C)C[C@@]23OC(=C(C)C3=O)CC(C)(C)/C=C/C1=O | – | 0.935 µM (active)
7 | C=C(C)CC[C@H](Cc1c(O)cc(O)c2c1O[C@H](c1ccc(O)cc1O)CC2=O)C(=C)C | 2.14% | –
8 | C=C1C[C@@]23C=CC(=O)[C@@](C)(CCC(=O)Nc4c(O)ccc(C(=O)O)c4O)C2C[C@@H]1C(O)C3 (stereo not given in full) | 1.08% | –
9 | CCCCCC[C@H](CCCCC[C@@H](O)C(N)=O)OC(=O)[C@@H]1CC=CN1C(=O)c1ccccc1O | 1.64% | –
10 | O=c1cc(-c2ccc(O)c(O[C@@H]3O[C@H](CO)[C@@H](O)[C@H](O)[C@H]3O)c2)oc2cc(O[C@@H]3O[C@H](CO)[C@@H](O)[C@H](O)[C@H]3O)cc(O)c12 | -1.05% | –
11 | O=Cc1ccc2n1C[C@@]1(OC2)O[C@H](CO)[C@@H](O)[C@@H]1O | -3.51% | –
12 | C[C@@H]1O[C@@H](Oc2c(-c3ccc(O)cc3)oc3cc(O)cc(O)c3c2=O)[C@H](O)[C@H](O)[C@H]1O | 2.24% | –
13 | C[C@@H]1C(=O)[C@]23CC[C@H]1C[C@]21O[C@H]2C(C)(C)C=CC(=O)[C@]23COC1=O | -0.708% | –
14 | C=C[C@]1(C)CC[C@@H]([C@H](C)C(=O)/C=C/C(C)C)O1 | -0.358% | –
15 | CCCCCCC[C@@H](C/C=C/CCC(=O)NCCc1c[nH]c2ccccc12)OC | 3.14% | –
16 | CC(C)=CCC/C(C)=C/Cc1c(O)c(CC=C(C)C)c(O)c2c(=O)c3cc(O)ccc3oc12 | 4.94% | –
17 | CC(=O)O[C@H]1CC[C@@]2(C)C(CC[C@]3(C)C2CC=C2C4CC(C)(C)CC[C@]4(C)CC[C@]23C)C1(C)C (stereo not given in full) | 2.99% | –
18 | CN1CC[C@]2(c3cccc4c3N[C@@H]3N(C)CC[C@]43[C@@]34CCN(C)[C@@H]3Nc3c([C@]56CCN(C)[C@H]5Nc5ccccc56)cccc34)c3ccccc3N[C@H]12 | 4.2% | –
19 | CO[C@@H]1[C@H](O)[C@@H](C)O[C@@H](OC[C@@H]2C(C)OC(=O)/C=C/[C@H](C)C(O[C@@H]3O[C@H](C)CC4(OC(=O)O[C@@H]4C)C3O)[C@@H](C)CC(C)C(=O)CC[C@H]3OC23)[C@@H]1OC (stereo not given in full) | -0.934% | –
20 | COc1ccc([C@@H]2c3cc(OC)c(OC)cc3C(=O)C(C)C2C)cc1OC (stereo not given in full) | 1.52% | –

Row | Compound | caspase activation | Potency
21 | CC1C(=O)C23CCC1C[C@@]21O[C@H]2C(C)(C)C=CC(=O)[C@@]23COC1=O (stereo not given in full) | -1.75% | –
22 | C/C(=C\[C@H](C)C(=O)CCCC1CC(=O)NC(=O)C1)[C@@H]1OC(=O)/C=C/CC/C=C/C[C@@H](O)[C@@H]1C | -3.72% | –
23 | CC(O)/C=C/C1(O)C(C)(C)CC(O)CC1(C)O (stereo not given) | 1.11% | –
24 | CNc1ccc(Cl)cc1C(=O)OC[C@]1(C)[C@H]2CC[C@]3(C)[C@@H](C[C@@H](OC)[C@H](C)[C@H]3C3=C(O)C(=O)OC3O)[C@]2(C)CC[C@H]1O (stereo not given in full) | 2.29% | –
25 | CCC[C@@H](C)/C=C(\C)[C@H](O)[C@H](C)/C=C/CC[C@@H](O)[C@H](C)[C@H](O)[C@H](C)[C@H](O)[C@H](C)[C@H]1O[C@H]([C@H](C)C(=O)O)CC[C@@H]1C | -5.93% | –
26 | CN1CC[C@]2(c3cccc4c3N[C@@H]3N(C)CC[C@]43[C@@]34CCN(C)[C@@H]3Nc3ccccc34)c3ccccc3N[C@H]12 | 17.5% | –
27 | O=Cc1ccc2n1C[C@@]1(C[C@H](O)[C@H](O)CO1)OC2 | 5.29% | –
28 | O=Cc1ccc2n1C[C@@]1(C[C@H](O)[C@@H](CO)O1)OC2 | 0.177% | –
29 | COc1ccc2oc3c(OC)c(OC)c(OC)c(OC)c3c(=O)c2c1 | 10.6% [at 9.19 µM] | –
30 | CCCCCCCCCCCCCCC[C@H](O)C[C@@H](O)C[C@@H](O)C[C@@H](O)C[C@@H](O)C[C@H]1CC=CC(=O)O1 | – | 9.35 µM (active)
31 | CC(C)(Br)[C@@H](Cl)C[C@H](Br)[C@](C)(Cl)/C=C/Br | 9.28% | –
32 | CS/C=C/C(N)=O | -0.747% | –
33 | C[C@H]1C[C@@H]([C@@H]2CC[C@]34O[C@H](CC[C@@]35C[C@H](C)C(=O)O5)CN24)OC1=O | 1.25% | –
34 | C=C1C[C@@]23C=CC(=O)[C@@](C)(CCC(=O)Nc4c(OC5O[C@H](CO)[C@@H](O)[C@H](O)[C@H]5O)ccc(C(=O)O)c4O)C2C[C@@H]1CC3 (stereo not given in full) | -0.637% | –
35 | C/C=C1/CC[C@@H]2c3[nH]c4ccccc4c3CCN2C1 | -1.04% | –
36 | O=C(O)CC1OCc2c(O)cccc21 (stereo not given) | -3.1% | –
37 | C1=C2CCCN[C@@H]2[C@@H]2CCN3CCCC[C@@H]3[C@H](C1)C2 | 2.1% | –
38 | COc1c(O)cc2oc(-c3ccccc3)cc(=O)c2c1O | -8.46% | –
39 | O=C1CC(c2cc(O)cc(O)c2)Oc2cc(O)ccc21 (stereo not given) | -4.85% | –
40 | CN1C(=O)[C@]23SS[C@@]1(C)C(=O)N2[C@H]1Nc2ccccc2[C@]1(c1c[nH]c2ccccc12)[C@@H]3O | – | 5.26 µM (active)
